We go through 39 sequences from paper PMC7862700, “An all-to-all approach to the identification of sequence-specific readers for epigenetic DNA modifications on cytosine”.

ETV6, sequence (P41212 whole entry): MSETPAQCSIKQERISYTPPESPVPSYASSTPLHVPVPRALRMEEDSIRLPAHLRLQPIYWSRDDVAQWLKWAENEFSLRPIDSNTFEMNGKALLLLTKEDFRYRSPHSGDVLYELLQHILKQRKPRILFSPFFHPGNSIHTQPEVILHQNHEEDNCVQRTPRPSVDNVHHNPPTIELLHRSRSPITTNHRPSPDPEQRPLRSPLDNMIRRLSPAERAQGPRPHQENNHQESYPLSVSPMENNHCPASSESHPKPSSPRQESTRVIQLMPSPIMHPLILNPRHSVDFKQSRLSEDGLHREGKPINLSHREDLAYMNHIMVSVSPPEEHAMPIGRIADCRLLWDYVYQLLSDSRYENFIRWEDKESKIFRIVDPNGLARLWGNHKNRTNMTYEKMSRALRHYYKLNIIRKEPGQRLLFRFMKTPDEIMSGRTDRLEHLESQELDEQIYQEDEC

For the first assay, the target named is T1, ETV3 (Homo sapiens, UniProt P41162-2 1-143).
T1 sequence: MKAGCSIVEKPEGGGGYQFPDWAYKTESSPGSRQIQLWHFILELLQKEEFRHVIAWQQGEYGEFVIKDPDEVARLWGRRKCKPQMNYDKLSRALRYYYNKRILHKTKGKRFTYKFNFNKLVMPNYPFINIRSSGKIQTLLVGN
As to the kind of experiment: DAPPL (digital affinity profiling via proximity ligation, sequencing); 10 mM Tris-HCl pH 7.5, 50 mM NaCl, 1 mM DTT, 4% glycerol, room temperature, 30 min; GST-TFs on glutathione beads, 16-mer random dsDNA library, 0.1% formaldehyde crosslink after washing; high values mean tight binding. To be noted: protein: recombinant; tags: N-terminal GST; dsDNA, one strand shown. The essentials: (§1)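 Binding signal is given per hexamer as its read frequency for a factor divided by its frequency in the tag-only sample. GST-fused human transcription factors were expressed in yeast, captured on glutathione beads, barcoded with DNA and pooled with that sample, then incubated with 200 nmole of a 16-mer random double-stranded DNA library in Tris/NaCl/DTT/glycerol buffer for 30 min at room temperature. The pools were then washed, crosslinked, proximity-ligated, amplified by PCR and sequenced on an Illumina NextSeq500.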
On to ACCTGG, for which the binding signal was 1.21 fold enrichment (6-mer frequency, TF over GST control).
As for ACACCC, the binding signal is 1.14 fold enrichment (6-mer frequency, TF over GST control).
Same read-out and setting: to ATACGC belongs 1.07 fold enrichment (6-mer frequency, TF over GST control).
The same measure, in the same setting: to AACATG belongs 1.11 fold enrichment (6-mer frequency, TF over GST control); to ATCCAC, 1.14 fold enrichment (6-mer frequency, TF over GST control).
For TGAAAC, the binding signal was 1.28 fold enrichment (6-mer frequency, TF over GST control).
Same read-out and setting: as for CGCGTC, the figure is 1.23 fold enrichment (6-mer frequency, TF over GST control).
Still for that read-out and setting: as for CGACAC, the figure is 1.2 fold enrichment (6-mer frequency, TF over GST control).
Still for that read-out and setting: to AACCAT belongs 1.16 fold enrichment (6-mer frequency, TF over GST control); to GACATT, 1.21 fold enrichment (6-mer frequency, TF over GST control); to TTCTGT, 1.19 fold enrichment (6-mer frequency, TF over GST control).
As to CACTCG, the binding signal is 1.09 fold enrichment (6-mer frequency, TF over GST control).
The same measure, in the same setting: to CTAAAA belongs 1.12 fold enrichment (6-mer frequency, TF over GST control).
Still for that read-out and setting: as for TAGTGT, the figure is 1.13 fold enrichment (6-mer frequency, TF over GST control).
As to TCCAAA, the binding signal is 1.2 fold enrichment (6-mer frequency, TF over GST control).
In the case of TTGTAG, the binding signal is 1.13 fold enrichment (6-mer frequency, TF over GST control).
Still for that read-out and setting: to TTTCAA belongs 1.31 fold enrichment (6-mer frequency, TF over GST control); to GTAATT, 1.18 fold enrichment (6-mer frequency, TF over GST control); to ACTGCA, 1.17 fold enrichment (6-mer frequency, TF over GST control).
Same read-out and setting: as for CGGCAT, the figure is 1.19 fold enrichment (6-mer frequency, TF over GST control); as for ACTCCA, 1.17 fold enrichment (6-mer frequency, TF over GST control); as for AATTCA, 1.31 fold enrichment (6-mer frequency, TF over GST control).
The same measure, in the same setting: as for CTACCC, the figure is 1.28 fold enrichment (6-mer frequency, TF over GST control); as for TCTGTT, 1.25 fold enrichment (6-mer frequency, TF over GST control); as for GATGGT, 1.12 fold enrichment (6-mer frequency, TF over GST control).
In the case of TGGTTC, the binding signal was 1.44 fold enrichment (6-mer frequency, TF over GST control).
Still for that read-out and setting: to TACCGA belongs 1.09 fold enrichment (6-mer frequency, TF over GST control); to CCCTTT, 1.36 fold enrichment (6-mer frequency, TF over GST control); to TAGGCT, 1.14 fold enrichment (6-mer frequency, TF over GST control).
TCTAAC: the binding signal was 1.18 fold enrichment (6-mer frequency, TF over GST control).
The same measure, in the same setting: to CGGAAG belongs 3.28 fold enrichment (6-mer frequency, TF over GST control).
Still for that read-out and setting: as for TGACAT, the figure is 1.26 fold enrichment (6-mer frequency, TF over GST control); as for ACGATA, 1.13 fold enrichment (6-mer frequency, TF over GST control).
Same read-out and setting: to CTATTA belongs 1.05 fold enrichment (6-mer frequency, TF over GST control); to ACTGTT, 1.2 fold enrichment (6-mer frequency, TF over GST control).
Regarding ATAGCT, the binding signal was 1.12 fold enrichment (6-mer frequency, TF over GST control).
On the same count and under the same terms, as for CAGGAA, the figure is 1.72 fold enrichment (6-mer frequency, TF over GST control); as for GATGAA, 1.11 fold enrichment (6-mer frequency, TF over GST control).
Turning to TAACCA, the binding signal was 1.13 fold enrichment (6-mer frequency, TF over GST control).

In the next assay the target is ETV6 (Homo sapiens, UniProt P41212 1-452). The assay is described as above. To be noted: protein: recombinant; tags: N-terminal GST; dsDNA, one strand shown. In outline:
as §1
On to ACCTGG, for which the binding signal is 1.28 fold enrichment (6-mer frequency, TF over GST control).
On the same count and under the same terms, as for ACACCC, the figure is 1.01 fold enrichment (6-mer frequency, TF over GST control).
Same read-out and setting: as for ATACGC, the figure is 1.2 fold enrichment (6-mer frequency, TF over GST control).
Still for that read-out and setting: to AACATG belongs 1.25 fold enrichment (6-mer frequency, TF over GST control).
Take ATCCAC: the binding signal is 1.25 fold enrichment (6-mer frequency, TF over GST control).
The same measure, in the same setting: as for TGAAAC, the figure is 1.13 fold enrichment (6-mer frequency, TF over GST control); as for CGCGTC, 1.29 fold enrichment (6-mer frequency, TF over GST control); as for CGACAC, 1.28 fold enrichment (6-mer frequency, TF over GST control).
On the same count and under the same terms, as for AACCAT, the figure is 1.13 fold enrichment (6-mer frequency, TF over GST control).
Still for that read-out and setting: as for GACATT, the figure is 1.26 fold enrichment (6-mer frequency, TF over GST control).
With TTCTGT, the binding signal was 1.38 fold enrichment (6-mer frequency, TF over GST control).
With CACTCG, the binding signal was 1.1 fold enrichment (6-mer frequency, TF over GST control).
Still for that read-out and setting: to CTAAAA belongs 1.15 fold enrichment (6-mer frequency, TF over GST control).
The same measure, in the same setting: to TAGTGT belongs 1.02 fold enrichment (6-mer frequency, TF over GST control); to TCCAAA, 1.14 fold enrichment (6-mer frequency, TF over GST control); to TTGTAG, 1.13 fold enrichment (6-mer frequency, TF over GST control).
The same measure, in the same setting: to TTTCAA belongs 1.21 fold enrichment (6-mer frequency, TF over GST control); to GTAATT, 1.3 fold enrichment (6-mer frequency, TF over GST control); to ACTGCA, 1.2 fold enrichment (6-mer frequency, TF over GST control).
Take CGGCAT: the binding signal was 1.21 fold enrichment (6-mer frequency, TF over GST control).
On the same count and under the same terms, as for ACTCCA, the figure is 1.13 fold enrichment (6-mer frequency, TF over GST control).
On the same count and under the same terms, as for AATTCA, the figure is 1.23 fold enrichment (6-mer frequency, TF over GST control); as for CTACCC, 1.21 fold enrichment (6-mer frequency, TF over GST control).
With TCTGTT, the binding signal is 1.35 fold enrichment (6-mer frequency, TF over GST control).
On the same count and under the same terms, as for GATGGT, the figure is 1.1 fold enrichment (6-mer frequency, TF over GST control); as for TGGTTC, 1.32 fold enrichment (6-mer frequency, TF over GST control); as for TACCGA, 1.09 fold enrichment (6-mer frequency, TF over GST control).
Take CCCTTT: the binding signal was 1.4 fold enrichment (6-mer frequency, TF over GST control).
Same read-out and setting: to TAGGCT belongs 1.24 fold enrichment (6-mer frequency, TF over GST control).
Same read-out and setting: as for TCTAAC, the figure is 1.22 fold enrichment (6-mer frequency, TF over GST control); as for CGGAAG, 3.4 fold enrichment (6-mer frequency, TF over GST control); as for TGACAT, 1.37 fold enrichment (6-mer frequency, TF over GST control).
For the sequence ACGATA, the binding signal was 1.18 fold enrichment (6-mer frequency, TF over GST control).
For CTATTA, the binding signal was 1.14 fold enrichment (6-mer frequency, TF over GST control).
On the same count and under the same terms, to ACTGTT belongs 1.2 fold enrichment (6-mer frequency, TF over GST control).
On the same count and under the same terms, as for ATAGCT, the figure is 1.13 fold enrichment (6-mer frequency, TF over GST control); as for CAGGAA, 1.83 fold enrichment (6-mer frequency, TF over GST control).
The same measure, in the same setting: as for GATGAA, the figure is 1.18 fold enrichment (6-mer frequency, TF over GST control).
Consider TAACCA, for which the binding signal was 1.04 fold enrichment (6-mer frequency, TF over GST control).
